Laboratory results from publication PMC7862700, “An all-to-all approach to the identification of sequence-specific readers for epigenetic DNA modifications on cytosine”.

Tests used:
Assay in all cases: DAPPL (digital affinity profiling via proximity ligation, sequencing); 10 mM Tris-HCl pH 7.5, 50 mM NaCl, 1 mM DTT, 4% glycerol, room temperature, 30 min; GST-TFs on glutathione beads, 16-mer random dsDNA library, 0.1% formaldehyde crosslink after washing; high values mean tight binding
FLI1 = biological target: T1, FLI1 (Homo sapiens, UniProt Q01543 1-452); conditions: protein: recombinant; tags: N-terminal GST; dsDNA, one strand shown
T1 sequence: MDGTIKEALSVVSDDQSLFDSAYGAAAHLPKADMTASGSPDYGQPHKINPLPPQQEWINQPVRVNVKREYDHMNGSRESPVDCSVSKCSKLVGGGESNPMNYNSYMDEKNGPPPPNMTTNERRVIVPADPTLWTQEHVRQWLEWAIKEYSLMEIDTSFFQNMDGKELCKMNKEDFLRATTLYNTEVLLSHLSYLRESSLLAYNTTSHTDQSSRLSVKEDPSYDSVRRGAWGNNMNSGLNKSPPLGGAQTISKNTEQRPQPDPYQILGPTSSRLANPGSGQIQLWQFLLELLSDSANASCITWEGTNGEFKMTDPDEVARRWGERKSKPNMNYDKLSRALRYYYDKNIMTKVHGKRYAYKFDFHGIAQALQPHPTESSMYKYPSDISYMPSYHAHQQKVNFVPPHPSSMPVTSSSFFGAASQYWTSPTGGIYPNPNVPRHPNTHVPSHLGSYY
Method in brief: (§1)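 A tag-only sample was pooled with DNA-barcoded human transcription factors that had been expressed in yeast as GST fusions and captured on glutathione beads. The pools were incubated for 30 min at room temperature with 200 nmole of a random double-stranded 16-mer DNA library in Tris/NaCl/DTT/glycerol buffer, then washed, crosslinked with 0.1% formaldehyde, proximity-ligated (BsaI/T4 ligase, 1 h, 37 °C), PCR-amplified and sequenced on an Illumina NextSeq500. Binding signal is each hexamer's read frequency for a factor divided by its frequency for the tag-only sample.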

ELK1 = biological target: T2, ELK1 (Homo sapiens, UniProt P19419 1-428); conditions: protein: recombinant; tags: N-terminal GST; dsDNA, one strand shown
T2 sequence: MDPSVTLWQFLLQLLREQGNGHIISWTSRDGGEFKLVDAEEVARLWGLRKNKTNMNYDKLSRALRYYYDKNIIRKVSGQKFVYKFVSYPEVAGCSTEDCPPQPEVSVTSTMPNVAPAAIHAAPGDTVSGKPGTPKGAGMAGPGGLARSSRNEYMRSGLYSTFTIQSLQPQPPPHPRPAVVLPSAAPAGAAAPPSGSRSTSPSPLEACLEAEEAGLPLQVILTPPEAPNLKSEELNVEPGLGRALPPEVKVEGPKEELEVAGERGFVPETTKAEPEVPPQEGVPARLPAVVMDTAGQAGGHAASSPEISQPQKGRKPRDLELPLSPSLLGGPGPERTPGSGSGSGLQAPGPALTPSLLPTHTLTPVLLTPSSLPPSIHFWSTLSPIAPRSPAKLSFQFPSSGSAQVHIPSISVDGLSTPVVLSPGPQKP
Method in brief: as §1

GABPA = biological target: T3, GABPA (Homo sapiens, UniProt Q06546 1-454); conditions: protein: recombinant; tags: N-terminal GST; dsDNA, one strand shown
T3 sequence: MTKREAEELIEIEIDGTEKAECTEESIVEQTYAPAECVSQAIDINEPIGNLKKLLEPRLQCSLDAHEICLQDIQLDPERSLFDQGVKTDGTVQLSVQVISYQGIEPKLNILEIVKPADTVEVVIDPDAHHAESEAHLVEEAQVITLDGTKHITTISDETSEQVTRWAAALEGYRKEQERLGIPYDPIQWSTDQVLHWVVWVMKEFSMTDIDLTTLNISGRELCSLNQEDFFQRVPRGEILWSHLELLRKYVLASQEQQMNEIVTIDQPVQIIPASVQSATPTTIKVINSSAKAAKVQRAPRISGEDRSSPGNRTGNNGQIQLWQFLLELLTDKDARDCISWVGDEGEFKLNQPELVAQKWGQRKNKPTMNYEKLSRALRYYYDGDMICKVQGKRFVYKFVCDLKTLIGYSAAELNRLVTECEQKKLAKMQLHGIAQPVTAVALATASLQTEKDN
Method in brief: as §1

ERG = biological target: T4, ERG (Homo sapiens, UniProt P11308 1-479); conditions: protein: recombinant; tags: N-terminal GST; dsDNA, one strand shown
T4 sequence: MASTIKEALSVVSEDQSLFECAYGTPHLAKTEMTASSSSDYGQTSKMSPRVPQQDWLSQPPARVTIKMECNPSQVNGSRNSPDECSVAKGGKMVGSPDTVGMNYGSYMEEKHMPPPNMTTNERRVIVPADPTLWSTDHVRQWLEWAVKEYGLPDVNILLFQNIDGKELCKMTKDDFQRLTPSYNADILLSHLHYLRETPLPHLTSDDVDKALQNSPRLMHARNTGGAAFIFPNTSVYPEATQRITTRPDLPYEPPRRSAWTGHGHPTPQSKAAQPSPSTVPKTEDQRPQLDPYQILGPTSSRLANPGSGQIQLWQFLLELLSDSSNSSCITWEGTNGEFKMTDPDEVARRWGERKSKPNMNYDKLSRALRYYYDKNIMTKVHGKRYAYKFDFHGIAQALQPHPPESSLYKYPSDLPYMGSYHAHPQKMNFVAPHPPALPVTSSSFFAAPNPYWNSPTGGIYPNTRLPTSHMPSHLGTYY
Method in brief: as §1

ELF1 = ELF1 (Homo sapiens, UniProt P32519 1-619); conditions: protein: recombinant; tags: N-terminal GST; dsDNA, one strand shown
Method in brief: as §1

EHF = biological target: T5, EHF (Homo sapiens, UniProt Q9NZC4 1-300); conditions: protein: recombinant; tags: N-terminal GST; dsDNA, one strand shown
T5 sequence: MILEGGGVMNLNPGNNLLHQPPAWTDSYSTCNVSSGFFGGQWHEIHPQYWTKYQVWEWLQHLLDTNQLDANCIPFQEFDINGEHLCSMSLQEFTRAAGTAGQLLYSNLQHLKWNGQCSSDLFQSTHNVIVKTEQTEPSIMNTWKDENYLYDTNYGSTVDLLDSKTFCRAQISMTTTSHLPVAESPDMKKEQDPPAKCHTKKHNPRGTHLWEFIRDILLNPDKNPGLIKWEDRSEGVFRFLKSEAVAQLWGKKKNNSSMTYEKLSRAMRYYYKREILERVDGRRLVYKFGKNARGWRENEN
Method in brief: as §1

SPI1 = SPI1 (Homo sapiens, UniProt P17947 1-270); conditions: protein: recombinant; tags: N-terminal GST; dsDNA, one strand shown
Method in brief: as §1

SPIB = SPIB (Homo sapiens, UniProt Q01892 1-262); conditions: protein: recombinant; tags: N-terminal GST; dsDNA, one strand shown
Method in brief: as §1

ELK3 = biological target: T6, ELK3 (Homo sapiens, UniProt P41970 1-407); conditions: protein: recombinant; tags: N-terminal GST; dsDNA, one strand shown
T6 sequence: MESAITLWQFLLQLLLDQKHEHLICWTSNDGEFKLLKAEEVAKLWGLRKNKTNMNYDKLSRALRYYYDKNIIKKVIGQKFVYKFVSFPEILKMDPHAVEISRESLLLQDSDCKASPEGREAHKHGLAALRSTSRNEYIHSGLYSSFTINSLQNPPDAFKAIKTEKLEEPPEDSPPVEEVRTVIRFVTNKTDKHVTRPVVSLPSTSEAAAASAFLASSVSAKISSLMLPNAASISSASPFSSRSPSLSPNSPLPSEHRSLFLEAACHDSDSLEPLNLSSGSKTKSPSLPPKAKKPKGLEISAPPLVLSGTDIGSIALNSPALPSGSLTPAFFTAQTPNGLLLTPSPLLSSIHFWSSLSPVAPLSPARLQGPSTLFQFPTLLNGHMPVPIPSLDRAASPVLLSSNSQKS
Method in brief: as §1

FEV = biological target: T7, FEV (Homo sapiens, UniProt Q99581 1-238); conditions: protein: recombinant; tags: N-terminal GST; dsDNA, one strand shown
T7 sequence: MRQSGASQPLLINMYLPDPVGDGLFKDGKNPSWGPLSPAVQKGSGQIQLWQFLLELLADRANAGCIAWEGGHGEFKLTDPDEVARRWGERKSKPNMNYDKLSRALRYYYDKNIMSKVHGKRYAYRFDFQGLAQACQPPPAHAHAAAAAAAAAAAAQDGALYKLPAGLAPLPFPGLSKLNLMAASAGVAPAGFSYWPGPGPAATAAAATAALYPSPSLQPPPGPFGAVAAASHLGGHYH
Method in brief: as §1

ETV5 = ETV5 (Homo sapiens, UniProt P41161 1-510); conditions: protein: recombinant; tags: N-terminal GST; dsDNA, one strand shown
Method in brief: as §1

HSF1 = HSF1 (Homo sapiens, UniProt Q00613 1-529); conditions: protein: recombinant; tags: N-terminal GST; chain copies: 3; dsDNA, one strand shown
Method in brief: as §1

SPIC = biological target: T8, SPIC (Homo sapiens, UniProt Q8N5J4 1-248); conditions: protein: recombinant; tags: N-terminal GST; dsDNA, one strand shown
T8 sequence: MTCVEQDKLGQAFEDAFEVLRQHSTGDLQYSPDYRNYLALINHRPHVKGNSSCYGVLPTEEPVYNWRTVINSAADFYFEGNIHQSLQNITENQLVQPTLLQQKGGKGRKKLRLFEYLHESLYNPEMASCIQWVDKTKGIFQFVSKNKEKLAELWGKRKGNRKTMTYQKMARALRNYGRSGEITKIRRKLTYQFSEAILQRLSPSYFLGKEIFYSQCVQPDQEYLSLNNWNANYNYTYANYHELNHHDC
Method in brief: as §1

ELF4 = ELF4 (Homo sapiens, UniProt Q99607 1-663); conditions: protein: recombinant; tags: N-terminal GST; dsDNA, one strand shown
Method in brief: as §1

ELK4 = biological target: T9, ELK4 (Homo sapiens, UniProt P28324-2 1-405); conditions: protein: recombinant; tags: N-terminal GST; dsDNA, one strand shown
T9 sequence: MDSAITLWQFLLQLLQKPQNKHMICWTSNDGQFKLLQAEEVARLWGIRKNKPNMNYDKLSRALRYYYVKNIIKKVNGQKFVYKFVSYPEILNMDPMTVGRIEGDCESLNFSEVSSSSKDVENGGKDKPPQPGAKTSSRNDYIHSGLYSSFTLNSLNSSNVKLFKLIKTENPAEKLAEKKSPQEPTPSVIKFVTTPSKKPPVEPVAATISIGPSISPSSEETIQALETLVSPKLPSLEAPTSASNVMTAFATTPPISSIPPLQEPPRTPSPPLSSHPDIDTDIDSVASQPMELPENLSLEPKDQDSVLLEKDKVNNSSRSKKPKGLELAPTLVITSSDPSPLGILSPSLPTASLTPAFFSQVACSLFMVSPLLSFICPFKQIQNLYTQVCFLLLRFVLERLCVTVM
Method in brief: as §1

ETV2 = biological target: T10, ETV2 (Homo sapiens, UniProt O00321 1-342); conditions: protein: recombinant; tags: N-terminal GST; dsDNA, one strand shown
T10 sequence: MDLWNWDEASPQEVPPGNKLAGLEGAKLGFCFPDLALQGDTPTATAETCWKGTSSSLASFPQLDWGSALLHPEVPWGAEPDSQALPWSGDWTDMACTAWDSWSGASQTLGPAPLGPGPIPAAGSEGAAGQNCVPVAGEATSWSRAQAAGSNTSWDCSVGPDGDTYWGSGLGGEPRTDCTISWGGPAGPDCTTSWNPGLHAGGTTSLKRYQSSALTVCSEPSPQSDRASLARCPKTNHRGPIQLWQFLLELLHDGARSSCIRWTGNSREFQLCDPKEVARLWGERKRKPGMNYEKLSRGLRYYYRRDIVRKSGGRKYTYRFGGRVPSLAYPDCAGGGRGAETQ
Method in brief: as §1

ELF3 = biological target: T11, ELF3 (Homo sapiens, UniProt P78545 1-371); conditions: protein: recombinant; tags: N-terminal GST; dsDNA, one strand shown
T11 sequence: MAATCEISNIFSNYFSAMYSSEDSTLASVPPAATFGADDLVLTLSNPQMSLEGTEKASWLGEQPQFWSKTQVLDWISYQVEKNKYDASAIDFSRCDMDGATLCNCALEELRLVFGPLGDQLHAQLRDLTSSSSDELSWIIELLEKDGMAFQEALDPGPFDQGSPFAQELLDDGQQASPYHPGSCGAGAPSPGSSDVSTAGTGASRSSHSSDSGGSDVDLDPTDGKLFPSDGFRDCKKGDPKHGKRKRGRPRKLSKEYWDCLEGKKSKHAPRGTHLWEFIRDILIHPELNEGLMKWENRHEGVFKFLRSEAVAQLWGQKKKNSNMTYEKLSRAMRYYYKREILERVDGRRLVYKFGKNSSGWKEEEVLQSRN
Method in brief: as §1

CRX = CRX (Homo sapiens, UniProt O43186 1-299); conditions: protein: recombinant; tags: N-terminal GST; dsDNA, one strand shown
Method in brief: as §1

ETV1 = ETV1 (Homo sapiens, UniProt P50549 1-477); conditions: protein: recombinant; tags: N-terminal GST; dsDNA, one strand shown
Method in brief: as §1

Chain of ELF1 (P32519 whole entry): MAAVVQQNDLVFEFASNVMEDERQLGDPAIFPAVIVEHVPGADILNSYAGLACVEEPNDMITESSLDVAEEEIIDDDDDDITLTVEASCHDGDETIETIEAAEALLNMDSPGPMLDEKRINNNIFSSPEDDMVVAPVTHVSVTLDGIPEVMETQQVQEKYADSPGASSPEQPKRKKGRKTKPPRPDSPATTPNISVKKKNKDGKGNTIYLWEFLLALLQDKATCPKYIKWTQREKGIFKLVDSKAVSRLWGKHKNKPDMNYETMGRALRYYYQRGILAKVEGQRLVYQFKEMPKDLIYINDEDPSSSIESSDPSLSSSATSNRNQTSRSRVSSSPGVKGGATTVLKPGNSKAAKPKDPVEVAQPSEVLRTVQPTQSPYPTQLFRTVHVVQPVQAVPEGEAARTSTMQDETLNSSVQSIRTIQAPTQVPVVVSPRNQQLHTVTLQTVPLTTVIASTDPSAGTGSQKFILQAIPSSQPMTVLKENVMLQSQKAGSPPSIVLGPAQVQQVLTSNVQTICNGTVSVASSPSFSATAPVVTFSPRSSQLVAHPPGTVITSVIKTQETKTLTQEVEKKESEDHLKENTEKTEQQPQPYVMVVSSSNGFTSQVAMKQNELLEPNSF
Chain of ETV5 (P41161 whole entry): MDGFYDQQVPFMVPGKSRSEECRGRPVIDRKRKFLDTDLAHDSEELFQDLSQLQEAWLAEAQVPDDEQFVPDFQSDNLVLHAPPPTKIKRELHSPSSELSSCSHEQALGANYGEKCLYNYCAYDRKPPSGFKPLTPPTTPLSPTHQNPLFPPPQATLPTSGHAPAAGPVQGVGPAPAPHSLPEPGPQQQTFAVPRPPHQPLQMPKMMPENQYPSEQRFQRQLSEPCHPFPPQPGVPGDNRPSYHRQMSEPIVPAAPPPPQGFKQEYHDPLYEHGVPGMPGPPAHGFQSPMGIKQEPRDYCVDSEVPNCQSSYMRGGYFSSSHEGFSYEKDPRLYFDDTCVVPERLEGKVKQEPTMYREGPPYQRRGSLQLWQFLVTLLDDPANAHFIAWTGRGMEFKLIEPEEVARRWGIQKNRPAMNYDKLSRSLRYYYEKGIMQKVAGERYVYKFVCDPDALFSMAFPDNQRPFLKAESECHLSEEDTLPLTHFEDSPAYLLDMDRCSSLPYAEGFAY
Chain of CRX (O43186 whole entry): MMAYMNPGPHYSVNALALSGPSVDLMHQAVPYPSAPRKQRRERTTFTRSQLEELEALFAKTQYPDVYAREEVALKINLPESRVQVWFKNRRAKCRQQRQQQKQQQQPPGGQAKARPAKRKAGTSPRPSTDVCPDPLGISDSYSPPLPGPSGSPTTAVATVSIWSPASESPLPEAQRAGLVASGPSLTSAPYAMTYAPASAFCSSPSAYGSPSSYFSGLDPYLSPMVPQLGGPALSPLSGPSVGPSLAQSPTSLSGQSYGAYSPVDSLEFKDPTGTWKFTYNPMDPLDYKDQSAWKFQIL
Chain of ETV1 (P50549 whole entry): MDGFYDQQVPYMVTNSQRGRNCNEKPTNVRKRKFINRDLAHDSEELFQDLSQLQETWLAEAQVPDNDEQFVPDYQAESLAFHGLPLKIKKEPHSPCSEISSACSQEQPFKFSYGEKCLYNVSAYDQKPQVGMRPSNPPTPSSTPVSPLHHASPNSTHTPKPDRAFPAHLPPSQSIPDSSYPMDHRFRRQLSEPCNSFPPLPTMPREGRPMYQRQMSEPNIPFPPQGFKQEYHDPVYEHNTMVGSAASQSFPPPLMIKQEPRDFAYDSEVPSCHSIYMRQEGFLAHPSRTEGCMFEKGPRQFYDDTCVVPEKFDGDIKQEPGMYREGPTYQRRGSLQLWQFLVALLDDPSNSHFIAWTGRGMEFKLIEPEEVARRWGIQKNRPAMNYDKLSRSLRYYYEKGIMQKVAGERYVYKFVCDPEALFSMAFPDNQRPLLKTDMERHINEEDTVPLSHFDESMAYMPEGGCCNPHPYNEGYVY
Chain of ELF4 (Q99607 whole entry): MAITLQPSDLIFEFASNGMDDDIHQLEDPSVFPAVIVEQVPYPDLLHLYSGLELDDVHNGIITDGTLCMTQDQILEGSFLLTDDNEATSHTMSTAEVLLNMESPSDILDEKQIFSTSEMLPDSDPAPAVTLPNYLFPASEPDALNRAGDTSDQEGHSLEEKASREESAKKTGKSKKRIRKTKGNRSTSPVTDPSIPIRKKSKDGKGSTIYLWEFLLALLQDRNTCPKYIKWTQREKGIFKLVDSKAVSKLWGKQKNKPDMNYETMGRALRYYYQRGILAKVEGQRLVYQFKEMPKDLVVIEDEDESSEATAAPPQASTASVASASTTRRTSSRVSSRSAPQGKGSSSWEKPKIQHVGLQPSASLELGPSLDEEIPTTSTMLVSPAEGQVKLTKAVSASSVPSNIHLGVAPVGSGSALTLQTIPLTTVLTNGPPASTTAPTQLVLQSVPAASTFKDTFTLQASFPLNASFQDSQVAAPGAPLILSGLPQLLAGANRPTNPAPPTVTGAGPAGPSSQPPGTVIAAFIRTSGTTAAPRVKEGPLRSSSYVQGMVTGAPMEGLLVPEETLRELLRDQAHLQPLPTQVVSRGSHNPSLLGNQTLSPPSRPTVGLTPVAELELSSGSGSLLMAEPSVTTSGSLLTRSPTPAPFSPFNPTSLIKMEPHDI
Chain of HSF1 (Q00613 whole entry): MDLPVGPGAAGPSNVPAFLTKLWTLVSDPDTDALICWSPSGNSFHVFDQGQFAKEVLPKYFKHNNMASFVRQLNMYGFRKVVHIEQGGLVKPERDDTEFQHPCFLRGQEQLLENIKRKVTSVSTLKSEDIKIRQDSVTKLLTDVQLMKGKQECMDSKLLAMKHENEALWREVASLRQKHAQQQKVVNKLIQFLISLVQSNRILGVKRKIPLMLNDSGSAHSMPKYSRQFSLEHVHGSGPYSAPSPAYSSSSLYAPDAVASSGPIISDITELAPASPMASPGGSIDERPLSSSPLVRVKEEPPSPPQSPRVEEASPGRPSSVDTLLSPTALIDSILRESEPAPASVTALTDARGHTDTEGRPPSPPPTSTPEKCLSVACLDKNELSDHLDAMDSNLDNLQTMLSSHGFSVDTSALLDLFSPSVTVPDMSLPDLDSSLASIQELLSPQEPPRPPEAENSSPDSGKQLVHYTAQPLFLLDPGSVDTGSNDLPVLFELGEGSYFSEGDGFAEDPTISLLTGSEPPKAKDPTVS
Chain of SPIB (Q01892 whole entry): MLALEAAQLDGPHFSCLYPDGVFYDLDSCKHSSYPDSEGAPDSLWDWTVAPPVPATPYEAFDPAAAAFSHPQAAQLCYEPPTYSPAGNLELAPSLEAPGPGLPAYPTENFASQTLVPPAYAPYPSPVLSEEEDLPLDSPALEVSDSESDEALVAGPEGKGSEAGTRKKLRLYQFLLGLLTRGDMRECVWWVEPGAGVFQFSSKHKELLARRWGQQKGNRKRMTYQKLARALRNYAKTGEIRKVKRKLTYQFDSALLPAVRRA

Sequence: ATGAGC
- binding signal (FLI1): 1.11 fold enrichment (6-mer frequency, TF over GST control)
- binding signal (ELK1): 1.27 fold enrichment (6-mer frequency, TF over GST control)
- binding signal (GABPA): 1.33 fold enrichment (6-mer frequency, TF over GST control)
- binding signal (ERG): 1.2 fold enrichment (6-mer frequency, TF over GST control)
- binding signal (ELF1): 1.24 fold enrichment (6-mer frequency, TF over GST control)
- binding signal (EHF): 1.18 fold enrichment (6-mer frequency, TF over GST control)
- binding signal (SPI1): 1.13 fold enrichment (6-mer frequency, TF over GST control)
- binding signal (SPIB): 1.24 fold enrichment (6-mer frequency, TF over GST control)
- binding signal (ELK3): 1.19 fold enrichment (6-mer frequency, TF over GST control)
- binding signal (FEV): 1.24 fold enrichment (6-mer frequency, TF over GST control)
- binding signal (ETV5): 1.23 fold enrichment (6-mer frequency, TF over GST control)
- binding signal (HSF1): 1.13 fold enrichment (6-mer frequency, TF over GST control)
- binding signal (SPIC): 1.29 fold enrichment (6-mer frequency, TF over GST control)
- binding signal (ELF4): 1.29 fold enrichment (6-mer frequency, TF over GST control)
- binding signal (ELK4): 1.26 fold enrichment (6-mer frequency, TF over GST control)
- binding signal (ETV2): 1.3 fold enrichment (6-mer frequency, TF over GST control)
- binding signal (ELF3): 1.35 fold enrichment (6-mer frequency, TF over GST control)
- binding signal (CRX): 1.31 fold enrichment (6-mer frequency, TF over GST control)
- binding signal (ETV1): 1.14 fold enrichment (6-mer frequency, TF over GST control)
